Assay [1] is described as follows: A549 cell viability effects, profiling panel, calcein-AM fluorescence, 48 h, basal (AID 1162). Further: test concentration not given here. To be noted: higher = more signal.
A short description of assay [2]: adipocyte viability effects, profiling panel, cell-based, 3T3-L1 adipocytes, calcein-AM fluorescence, 48 h, basal (AID 1163). Further: test concentration not given here. To be noted: 3T3-L1 adipocytes viability, higher = more signal.
The nature of assay [3]: HepG2 cell viability effects, profiling panel, calcein-AM fluorescence, 48 h, basal (AID 1164). Further: test concentration not given here. To be noted: higher = more signal.
A short description of assay [4]: MM1S cell viability effects, profiling panel, calcein-AM fluorescence, 48 h, basal (AID 1165).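 Further: viability of MM1S multiple myeloma cells under basal unstimulated conditions; test concentration not given here.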 Conditions: higher = more signal.
A short description of assay [5]: basal RPMI8226 viability, no added stimulus, profiling panel, cell-based, calcein-AM fluorescence, 48 h, PK04 Diversity Set (AID 1166).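 Further: cells grown under basal conditions without added stimulus; test concentration not given here.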 Conditions: higher = more signal; RPMI8226 myeloma viability, calcein-AM fluorescence, 48 h unless noted.
Assay [6] can be described thus: basal HepG2 mitochondrial membrane potential changes, profiling panel, cell-based, JC-1 fluorescence, 24 h, 100 nL compound (AID 1167). Further: test concentration not given here. To be noted: higher = more signal.
The nature of assay [7]: basal 3T3-L1 adipocyte mitochondrial potential changes, profiling panel, cell-based, JC-1 fluorescence, 3T3-L1 adipocytes, 24 h, 100 nL compound (AID 1168). Further: test concentration not given here. Conditions: JC-1 mitochondrial fluorescence; higher = more signal, called active from +8 up or from −8 down unless noted.
A short description of assay [8]: basal RPMI8226 mitochondrial membrane potential changes, profiling panel, cell-based, JC-1 fluorescence, 24 h, 100 nL compound (AID 1169). Further: test concentration not given here. Conditions: higher = more signal; RPMI8226 myeloma, JC-1 mitochondrial potential fluorescence, 24 h unless noted.
Assay [9] can be described thus: basal MM1S mitochondrial membrane potential changes, profiling panel, cell-based, JC-1 fluorescence, 24 h, 100 nL compound (AID 1170). Further: test concentration not given here. To be noted: higher = more signal.
The nature of assay [10]: A549 lung cancer cell viability effects, profiling panel, resazurin fluorescence, 24 h, PK04 Diversity Set (AID 1171). Further: test concentration not given here. Conditions: higher = more signal, called active from +8 up or from −8 down unless noted. Background: The colour change of resazurin is a common sign of viable cells or microbes.
A short description of assay [11]: HepG2 liver cancer cell viability effects, profiling panel, resazurin fluorescence, 24 h, PK04 Diversity Set (AID 1172). Further: test concentration not given here. Conditions: higher = more signal.
Assay [12] in a line: basal S. cerevisiae growth modulation, no modifier, primary screen, OD600, strain BY4716, 24 h, basal condition (AID 1173). Conditions: OD600, 24 h; higher = more signal, called active from +8 up or from −8 down unless noted.
A short description of assay [13]: MM1S myeloma cell viability, profiling panel, resazurin fluorescence, basal, 24 h, PK04 Diversity Set (AID 1174).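 Further: MM1S multiple myeloma cell line; test concentration not given here.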 To be noted: higher = more signal, called active from +8 up or from −8 down unless noted.
Assay [14] concerns the target Dihydroorotate dehydrogenase (quinone), mitochondrial (Plasmodium falciparum (isolate 3D7)) (UniProt Q08210). Nature of the assay: PfDHODH enzyme inhibitors, primary screen, biochemical, C-terminal His tag, absorbance 600 nm (AID 1175).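 Further: recombinant parasite enzyme with a five histidine tag at its C terminus; test concentration not given here.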 To be noted: DCIP absorbance 600 nm; higher = more signal, called active from +8 up or from −8 down unless noted.
Assay [15] in a line: P. aeruginosa biofilm formation inhibitors, primary screen, strain PAO1, LB-PBS medium, absorbance 600 nm (AID 1176). Further: test concentration not given here. Conditions: P. aeruginosa PAO1 growth/biofilm, A600, 12 h; higher = more signal.
Assay [16] in a line: S. cerevisiae RM11-1a growth modifiers, primary screen, strain RM11-1a, OD600, basal, 24 h (AID 1177).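 Further: cultures grown under basal conditions with no added stressor; test concentration not given here.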 Conditions: OD600, 24 h; higher = more signal, called active from +8 up or from −8 down unless noted.
Assay [17] in a line: E. coli acrAB mutant growth effects, primary screen, E. coli filamentation inducers, strain DRC39, OD650, 24 h (AID 1178).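 Further: growth measured as culture turbidity by optical density at 650 nm; test concentration not given here.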 To be noted: higher = more signal, called active from +8 up or from −8 down unless noted.
A short description of assay [18]: E. coli acrAB mutant growth effects, primary screen, E. coli filamentation inducers, strain DRC39, OD650, 48 h (AID 1179).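 Further: screen aims at cell division blockers that make cells filament.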 Conditions: E. coli DRC39 delta-acrAB growth, higher = more signal, called active from +8 up or from −8 down unless noted.
A short description of assay [19]: RPMI8226 myeloma cell viability, profiling panel, resazurin fluorescence, basal, 24 h, PK04 Diversity Set (AID 1180).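 Further: RPMI8826 multiple myeloma cell line at 5000 cells per well; test concentration not given here.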 Conditions: higher = more signal; RPMI8226 viability, resazurin fluorescence, 24 h unless noted.
Assay [20] concerns the target E3 ubiquitin-protein ligase XIAP (Homo sapiens) (UniProt P98170). Nature of the assay: XIAP binders, primary screen, biophysical, small-molecule microarray, fluorescence 635 nm (AID 1181).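 Further: score merges 667 nm emission and signal to noise over triplicate slides.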 To be noted: small-molecule microarray binding, higher = more signal.

The structures appear in SMILES notation. Calls of active or inactive are those of the source. Unless noted, how the calls were made is not given here.

Sequence of Dihydroorotate dehydrogenase (quinone), mitochondrial (Plasmodium falciparum (isolate 3D7)) (Q08210 whole entry, looked up): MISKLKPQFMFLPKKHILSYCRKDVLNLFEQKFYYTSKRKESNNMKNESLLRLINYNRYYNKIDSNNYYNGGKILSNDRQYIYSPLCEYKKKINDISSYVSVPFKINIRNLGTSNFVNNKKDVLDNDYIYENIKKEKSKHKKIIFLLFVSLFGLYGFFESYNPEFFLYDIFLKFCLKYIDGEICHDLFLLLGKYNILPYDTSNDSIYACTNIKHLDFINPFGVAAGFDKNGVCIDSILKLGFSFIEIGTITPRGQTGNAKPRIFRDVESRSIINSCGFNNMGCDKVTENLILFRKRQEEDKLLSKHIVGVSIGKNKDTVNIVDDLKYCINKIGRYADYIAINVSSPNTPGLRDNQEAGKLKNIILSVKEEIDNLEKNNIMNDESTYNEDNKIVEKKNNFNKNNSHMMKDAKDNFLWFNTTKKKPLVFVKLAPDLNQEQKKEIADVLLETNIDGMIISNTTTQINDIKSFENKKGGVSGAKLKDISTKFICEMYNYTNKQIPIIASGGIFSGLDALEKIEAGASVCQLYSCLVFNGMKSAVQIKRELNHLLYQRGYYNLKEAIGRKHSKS
Sequence of E3 ubiquitin-protein ligase XIAP (Homo sapiens) (P98170 whole entry, looked up): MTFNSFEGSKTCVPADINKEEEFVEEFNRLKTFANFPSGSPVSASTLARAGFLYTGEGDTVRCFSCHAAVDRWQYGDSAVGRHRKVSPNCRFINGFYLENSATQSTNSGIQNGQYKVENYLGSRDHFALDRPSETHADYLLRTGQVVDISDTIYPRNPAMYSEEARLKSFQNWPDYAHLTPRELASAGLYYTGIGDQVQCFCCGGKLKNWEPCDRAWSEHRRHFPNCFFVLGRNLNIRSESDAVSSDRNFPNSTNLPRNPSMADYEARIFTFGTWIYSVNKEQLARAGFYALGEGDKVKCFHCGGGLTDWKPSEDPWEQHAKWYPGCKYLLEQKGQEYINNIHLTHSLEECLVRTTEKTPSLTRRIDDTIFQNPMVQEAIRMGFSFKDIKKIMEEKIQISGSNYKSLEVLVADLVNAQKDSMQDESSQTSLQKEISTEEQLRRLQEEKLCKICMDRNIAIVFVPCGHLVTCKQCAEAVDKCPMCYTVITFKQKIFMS

On to `C=C(CC1(C(C)NP(=O)(c2ccccc2)c2ccccc2)CC1)c1ccccc1` (stereo not given), for which the z-score in [1] is -2.12; in assay [2], 0.844; in assay [3], -1.07; in assay [4] it was -3.18; in assay [5] it was -4.71; in assay [6] it was -2.36. In addition, the z-score in assay [7] was -0.793 (inactive); in [8], -0.819; in assay [9] it was -0.133; in assay [10] it was 2.93 (inactive); in assay [11], 0.901; in [12], -16.1 (active). The z-score in [13] was 0.794 (inactive); in assay [15], 1.38 (inactive); in [16], -16 (active); in assay [17] it was -0.628 (inactive); in assay [18] it was -0.645 (inactive); in [19], 2. In addition, the composite z-score in [14] was -0.626 (inactive); in assay [20], 0.525.

Take `CCOC(=O)[C@H]1CC=C2C(=O)Oc3ccccc3[C@@H]21`: the z-score is -0.961 in [1]; -0.214 in assay [2]; -1.13 in assay [3]; -1.35 in assay [4]; -0.132 in assay [5]; -0.417 in [6]. Moreover, the z-score in assay [7] is 0.846 (inactive); in assay [8] it was 0.979; in assay [9] it was -1.08; in [10], 0.991 (inactive); in assay [11] it was 0.867; in assay [12] it was -10.4 (active). Further, the z-score is -0.848 (inactive) in assay [13]; 0.381 (inactive) in [15]; -1.43 (inactive) in assay [16]; -0.475 (inactive) in assay [17]; -1.11 (inactive) in [18]; -0.575 in assay [19]. The figures for the composite z-score in assay [14] and in assay [20] were 0.188 (inactive) and -0.0727, respectively.

For the compound `COC(=O)[C@H]1C(=O)c2ccccc2O[C@@](C(=O)OC)(c2ccccc2)[C@@H]1c1ccccc1`, the z-score in assay [1] was -0.513; in [2], -0.328; in assay [3] it was 0.159; in [4], -1.16; in [5], -0.144; in assay [6], -0.598. The z-score in [7] was -0.31 (inactive); in assay [8] it was -0.203; in assay [9], 0.271; in assay [10], -0.002 (inactive); in assay [11] it was -0.515; in assay [12] it was -0.54 (inactive). Also, the z-score in [13] is -0.0272 (inactive); in assay [15], -0.233 (inactive); in assay [16], 0.174 (inactive); in [17], 0.27 (inactive); in assay [18], 0.419 (inactive); in assay [19], 0.223. Besides, the composite z-score was 0.0983 (inactive) in assay [14] and 0.182 in assay [20].

As for `OCc1ccc(C2=CC(c3cccs3)N(Cc3cccc(OC(F)(F)F)c3)CC2)cc1` (stereo not given), the z-score in assay [1] is 1.08; in assay [2] it was 0.314; in assay [3], -0.65; in [4] it was -2.61; in assay [5], -0.633; in assay [6], -2.28. Besides, the z-score in assay [7] was 0.0997 (inactive); in assay [8], -0.0311; in assay [9], 0.518; in assay [10], 0.439 (inactive); in assay [11] it was -0.0049; in assay [12], -1.22 (inactive). Besides, the z-score was -0.126 (inactive) in assay [13]; -0.223 (inactive) in [15]; -0.449 (inactive) in assay [16]; 0.301 (inactive) in [17]; -0.544 (inactive) in assay [18]; 0.341 in [19]. Besides, the values for the composite z-score in assay [14] and in assay [20] were -4.15 (inactive) and -0.192, respectively.

For `CCOC(=O)[C@H]1CC=C2C(=O)Oc3ccc(Br)cc3[C@@H]21`, the z-score is -2.46 in assay [1]; -0.556 in assay [2]; -2.35 in assay [3]; -2.9 in assay [4]; -3.93 in [5]; 1.36 in [6]. The z-score in assay [7] was 0.599 (inactive); in assay [8], 0.407; in assay [9], 0.132; in assay [10] it was 0.234 (inactive); in assay [11], 0.328; in assay [12] it was -17 (active). In addition, the z-score in assay [13] is -0.595 (inactive); in assay [15], 0.477 (inactive); in assay [16] it was -14 (active); in assay [17], -0.936 (inactive); in assay [18] it was -0.568 (inactive); in assay [19], -0.0544. Besides, the values for the composite z-score in assay [14] and in assay [20] were -0.89 (inactive) and 0.355, respectively.

On to `COC(=O)[C@@]1(Cc2ccccc2)[C@H]2c3cc(C(=O)N(C)C)n(C)c3C[C@H]2CN1C(=O)c1ccccc1`, for which the z-score is -1.73 in assay [1]; -0.537 in assay [2]; -0.189 in [3]; 0.0394 in [4]; -1.19 in assay [5]; 0.0427 in [6]. Also, the z-score in assay [7] was -0.078 (inactive); in assay [8], -0.318; in assay [9] it was -0.437; in [10] it was 0.0026 (inactive); in [11] it was -0.0935; in assay [12], 0.658 (inactive). In addition, the z-score in [13] is -0.923 (inactive); in [15] it was -0.222 (inactive); in assay [16], 0.299 (inactive); in assay [17], 0.0242 (inactive); in assay [18] it was 0.0618 (inactive); in [19], -0.0721. In addition, the composite z-score in assay [14] is -0.105 (inactive); in assay [20], 0.071.

On to `C[C@@H]1OC=C2[C@@H](O)[C@H]3O[C@H]3C(=O)[C@]23[C@H]1[C@H]1C2=C([C@@H](O)[C@H]4O[C@H]4C2=O)[C@@H]3O[C@@H]1C`, for which the z-score in assay [1] was 0.304; in [2], 0.441; in assay [3], 0.0428; in assay [4], -0.297; in assay [5], -0.594; in assay [6] it was -0.888. Besides, the z-score was -0.3 (inactive) in assay [7]; 0.0604 in assay [8]; 0.144 in assay [9]; 0.703 (inactive) in [10]; 0.216 in assay [11]; 0.243 (inactive) in assay [12]. Also, the z-score in [13] is 0.103 (inactive); in [15] it was 0.0251 (inactive); in assay [16] it was -0.541 (inactive); in assay [17], -0.03 (inactive); in [18], -0.0416 (inactive); in assay [19], 0.864. Besides, the composite z-score is -0.0198 (inactive) in [14] and -0.135 in assay [20].

Turning to `CCCC=C(CCC)[C@@H](NP(=O)(c1ccccc1)c1ccccc1)c1ccccc1`, the z-score is -0.0868 in assay [1]; -0.298 in [2]; 0.559 in [3]; -0.687 in [4]; -1.27 in [5]; -1.95 in [6]. For the same compound, the z-score in [7] was 0.21 (inactive); in assay [8], 0.368; in assay [9], -1.5; in [10], 1.82 (inactive); in [11], 2.47; in assay [12], 1.4 (inactive). Also, the z-score was 1.16 (inactive) in assay [13]; 0.0944 (inactive) in assay [15]; -0.903 (inactive) in assay [16]; -0.486 (inactive) in assay [17]; -0.236 (inactive) in [18]; 1.3 in [19]. Also, the composite z-score in [14] is 0.0585 (inactive); in [20], 0.0205.

The values are drawn from PubChem BioAssay.
